Outcome data for 40 compounds are collected here from PubChem BioAssay (EPA / NIEHS).

The source made the active and inactive calls. How the source made its calls: active means hit-call score of the fitted dose curve at least 0.9, where 1 is the maximum; inactive means score below 0.9.

A short description of this test: CCTE_Harrill_HTTr_Apoptosis_MCF7: CCTE's 6-hour Apoptosis Assessment for the High-Throughput Transcriptomics (HTTr) Platform, in MCF-7 cells cultured in DMEM + 10% fetal bovine serum, Harrill Lab (AID 2284011). The source says:
This is a cell-based assay that evaluates apoptosis using high content imaging to evaluate activation of caspase-3/7 using the CellEvent Caspase 3/7 Green detection reagent in 384-well format.One of seven assay components measured from the CCTE_Harrill_HTTr_Apoptosis assay. This was part of a full screening experiment. This is a cell-based assay that evaluates apoptosis in MCF-7 cells cultured in DMEM + 10% fetal bovine serum. High content imaging is used to evaluate activation of caspase-3/7 using the CellEvent Caspase 3/7 Green detection reagent. Measurements are taken at 6 hours after chemical dosing in 384-well format.The assay component endpoint CCTE_Harrill_HTTr_Apoptosis_MCF7 was analyzed with bidirectional fitting relation to DMSO as the negative control and baseline of activity. Using a type of viability reporter, gain-of-signal activity can be used to evaluate activation of caspase-3/7 using the CellEvent Caspase 3/7 Green detection reagent to understand changes in apoptosis. To generalize the intended target to other relatable targets, this assay endpoint is annotated to cell cycle, where the subfamily is apoptosis.
Chemicals were tested in MCF7 cells in an eight point dilution series with a six hour exposure duration.
As to `O=CO`, the result was inactive.

With `O=C(c1ccccc1)c1ccc(O)cc1`, the outcome was inactive.

Consider `CN1[C@@H]2CC[C@H]1CC(OC(=O)C(CO)c1ccccc1)C2` (stereo not given in full), for which the result was inactive. As for `NC[C@H](O)c1ccc(O)c(O)c1`, the entry is “inactive”; as for `O=C(O)c1ccccc1C(=O)OC1CCCCC1`, “inactive”; as for `CCCCC(CC)COC(=O)CC#N` (stereo not given), “inactive”. As for `O=c1cc(-c2ccccc2)oc2c1ccc1ccccc12`, the entry is “inactive”.

In the case of `CCCCc1nc(Cl)c(CO)n1Cc1ccc(-c2ccccc2-c2nnn[nH]2)cc1`, the result was inactive.

For the compound `O=C(c1ccccc1)C1(O)CCCCC1`, the result was inactive. As for `CC(=O)c1cccc2ccccc12`, the entry is “inactive”; as for `CCCCCC1=C(C)CCC1=O`, “inactive”; as for `CC1=CC(=O)C(C(C)C)CC1` (stereo not given), “inactive”. The entry for `O=c1ccc2ccc(O)cc2o1` is “inactive”; for `CCCCCCCC/C=C\CCCCCCCC(=O)OC` it is “inactive”; for `CCCCCCCCCCCCCCCC=O` it is “inactive”. As for `Nc1c(S(=O)(=O)O)cc(Nc2ccccc2)c2c1C(=O)c1ccccc1C2=O`, the entry is “inactive”. Consider `CC(=O)C(O)O`, for which the result was inactive. As for `CCOC(=O)[C@@H](C)Oc1ccc(Oc2cnc3cc(Cl)ccc3n2)cc1`, the result was inactive. The entry for `CC(=CC(C)(C)C)CC(C)(C)C` is “inactive”. As for `CC(CC(C)(C)C)CC(C)(C)C`, the outcome was inactive. As for `O=C(O)CCc1ccccc1`, the outcome was inactive. The entry for `Nc1nc2nc[nH]c2c(=O)[nH]1` is “inactive”; for `NCCNCCNCCNCCN` it is “inactive”; for `C=C1CCC2CC1C2(C)C` (stereo not given) it is “inactive”. As for `CCOC(=O)c1ccccc1C(=O)O`, the entry is “inactive”. As for `Cc1ccc2[nH]c3cc4c(=O)c5cc(C)ccc5[nH]c4cc3c(=O)c2c1`, the outcome was inactive. As for `CC1CN(c2cc3c(cc2F)c(=O)c(C(=O)O)cn3-c2ccc(F)cc2F)CCN1` (stereo not given), the entry is “inactive”. Turning to `Cc1ncc(C[n+]2csc(CCO)c2C)c(N)n1`, the outcome was inactive. The entry for `CCC(=O)O[C@H]1[C@H](O[C@@H]2[C@@H](C)[C@H](O[C@H]3C[C@@](C)(OC)[C@@H](O)[C@H](C)O3)[C@@H](C)C(=O)O[C@H](CC)[C@@](C)(O)[C@H](O)[C@@H](C)C(=O)[C@H](C)C[C@@]2(C)O)O[C@H](C)C[C@@H]1N(C)C` is “inactive”; for `CCCCOC(=O)/C=C/C(=O)OCCCC` it is “inactive”; for `C=O.C=O.C=O.C=O.C=O.[Fe]` it is “inactive”. The entry for `O=C1CC2(CCCC2)CC(=O)N1CCCCN1CCN(c2ncccn2)CC1` is “inactive”; for `CC(=O)C(=NNc1ccc(-c2ccc(NN=C(C(C)=O)C(=O)Nc3ccc(C)cc3C)c(Cl)c2)cc1Cl)C(=O)Nc1ccc(C)cc1C` it is “inactive”; for `Clc1ccc(-c2nc3sccn3c2/C=N/OCc2ccc(Cl)c(Cl)c2)cc1` it is “inactive”.

In the case of `CC(CNC(=S)[S-])NC(=S)[S-].[Zn+2]` (stereo not given), the result was inactive. As for `CCCCCCCCCCCC[N+](C)(C)[O-]`, the entry is “inactive”; as for `CCOCCOC(=O)C=Cc1ccc(OC)cc1`, “inactive”; as for `O=C[C@H](O)[C@@H](O)[C@@H](O)CO`, “inactive”.

As to `NC(=O)N1c2ccccc2CC(=O)c2ccccc21`, the result was inactive.

Turning to `OCCC1CCCCN1` (stereo not given), the outcome was inactive.
